Here are results for 3 compounds from PubChem BioAssay.

Where “and” joins values, the source holds several entries; their conditions need not be identical. Equal entries are not always repeated. Calls of active or inactive are those of the source. Unless noted, no rule for the calls is given here.

A short description of test [1]: signal quenchers or enhancers, Cy5 substrate/SSB – biochemical, NIH Clinical Collection, E. coli SSB, artefact control for HCV NS3 helicase inhibitor project (AID 743268). Particulars: Cy5-oligo bound E. coli SSB, fluorescence interference.
Test [2] has as its system Hepatitis C virus NS3 helicase. Nature of the test: blockers of NS3h binding to DNA – biochemical, fluorescence polarization, NIH Clinical Collection, primary screen (AID 743270). The settings on record: NS3 helicase binding to Cy5-dT15 DNA, stronger effect = higher value, concentration not given here.
The target of test [3] is Single-stranded DNA-binding protein (Escherichia coli (strain K12)) (UniProt P0AGE0). Briefly: SSB-ssDNA binding inhibitors – biochemical, fluorescence polarization, NIH Clinical Collection, counter-screen for HCV NS3 helicase inhibitor project (AID 743271; in the data active = inhibition above about 28%). Particulars: E. coli SSB-DNA binding, stronger effect = higher value, concentration not given here.
A short description of test [4]: compounds distorting NS3 helicase fluorescence signal – biochemical, NIH Clinical Collection, artefact control for HCV NS3 helicase inhibitor project (AID 743272).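 Also: HCV NS3 helicase with a Cy5 labelled single stranded DNA probe.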 The settings on record: fluorescence interference counterscreen, HCV NS3 helicase assay; stronger effect = lower value. A general note: Counterscreens check selectivity or assay interference.
Test [5] is described as follows: Wnt pathway potentiators raising nuclear beta-catenin – imaging, WNT3A-conditioned medium, mouse C2C12, NPC library, primary screen (AID 1117326; in the data active = nuclear beta-catenin stimulation mostly above about 4.2%, no sharp cut-off; inactive = mostly below about 10%). The settings on record: stronger effect = higher value.
A short description of test [6]: stimulators of insulin release from INS-1E, primary screen, cell-based, 5 mM glucose, NPC library (AID 1117329;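 active = compound raises insulin release from rat beta cells at 5 mM glucose, no numeric limit stated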). Particulars: rat INS-1E insulin secretion, at 10 µM, stronger effect = higher value.
A short description of test [7]: growth inhibition of GSK3B-pretreated HCT116 cells – cell-based, CellTiter-Glo, 0.2 to 20 µM (AID 1117336;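 active = compounds lowering colon cancer cell viability after pretreatment blocking the GSK3B kinase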). The settings on record: HCT116 viability after GSK3B inhibitor, at 20 µM, stronger effect = higher value. For orientation: Cellular ATP, detected with luciferase, serves as a proxy for viable cell number.
Test [8] is described as follows: inhibition of endothelial tube formation, primary screen, imaging, VEGF stimulated, CD31 staining, tube area, NPC library (AID 1117340;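 active = compound that reduces growth-factor-driven endothelial tube area in a mixed cell culture, no cutoff stated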). The settings on record: VEGF-stimulated ADSC/ECFC co-culture, at 10 µM, stronger effect = higher value.
The nature of test [9]: GLP1 release stimulators, primary, NCI-H716, NPC library (AID 1117341;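 active = compound raises GLP1 secretion from the human gut endocrine cells, with no numeric limit stated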). The settings on record: NCI-H716 cells, at 10 µM, stronger effect = higher value.
Test [10] is described as follows: HCT116 colon cancer cell growth inhibition, primary screen, CellTiter-Glo luminescence, NPC library (AID 1117342;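 active = compounds that lower survival of HCT116 colon cancer cells in the luminescence readout, no numeric limit stated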). Particulars: at 20 µM (top of the series).
Test [11] can be described thus: reduced SW480 viability measured with CellTiter-Glo, NPC library, primary (AID 1117343;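 active = compounds that lower viability of the colon cancer cells in the luminescence readout, with no numeric limit stated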). The settings on record: CellTiter-Glo luminescence; at 20 µM (top of the series).
The nature of test [12]: NPC library primary testing for decreased DLD-1 cell viability via CellTiter-Glo (AID 1117346;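 active = compounds that lower survival of DLD-1 colon cancer cells in the luminescence readout, no cutoff given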). Particulars: DLD-1 viability, CellTiter-Glo luminescence; at 20 µM (top of the series).
Test [13] addresses 6-phosphogluconate dehydrogenase, decarboxylating (Homo sapiens) (UniProt P52209). Briefly: inhibition of human phosphogluconate dehydrogenase – biochemical, recombinant enzyme, NADPH absorbance, primary screen (AID 1159550;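 active = at least 20% inhibition of 6-phosphogluconate dehydrogenase activity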). Particulars: recombinant 6PGD, NADPH absorbance 341 nm; at 10 µM; stronger effect = higher value.
Test [14] can be described thus: EMT-state selective cytotoxicity in co-culture – imaging, PC-3E GFP, TEM4-18 mCherry, primary screen (AID 1345086;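 active = compounds killing one labelled cell type while sparing the other, by normalised counts and ratio limits, not self-fluorescent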;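 as to all read-outs here: cells exposed to compound for 72 h before imaging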;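 as to red/green cell ratio (normalised): normalised mesenchymal count divided by normalised epithelial count so high means epithelial killing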). Particulars: PC-3E GFP / TEM4-18 mCherry co-culture, imaging cell counts, at 1 µM; for red/green cell ratio (normalised): actives lie on both sides, counts scaled to control wells, 1 = unselective.
Test [15] is described as follows: MELAS cybrid and Rieske KO viability enhancers – cell-based, MELAS cybrids, Rieske KO mouse fibroblasts, CellTiter-Glo, primary screen (AID 1508586;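 active = mean z-score across replicates of 1.96 or higher in either the MELAS or the Rieske mutant cell line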;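 also: z relative to plate mean and SD of compound and empty wells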). Particulars: low glucose.
Test [16] deals with NAD(+) hydrolase SARM1 (Homo sapiens) (UniProt Q6SZW1). Nature of the test: blocking NAD cleavage by SARM1 SAM-TIR – cell lysate, NAD-Glo luminescence (AID 1508614;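 active = compound whose remaining NAD level is above about 45 nM, limit read from the data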;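 also: higher remaining NAD means stronger inhibition of SARM1 NADase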). The settings on record: SAM-TIR HEK293T lysate NADase, at 1 µM, stronger effect = higher value.
Chain of NAD(+) hydrolase SARM1 (Homo sapiens) (Q6SZW1 whole entry, looked up, the tested form may be a part): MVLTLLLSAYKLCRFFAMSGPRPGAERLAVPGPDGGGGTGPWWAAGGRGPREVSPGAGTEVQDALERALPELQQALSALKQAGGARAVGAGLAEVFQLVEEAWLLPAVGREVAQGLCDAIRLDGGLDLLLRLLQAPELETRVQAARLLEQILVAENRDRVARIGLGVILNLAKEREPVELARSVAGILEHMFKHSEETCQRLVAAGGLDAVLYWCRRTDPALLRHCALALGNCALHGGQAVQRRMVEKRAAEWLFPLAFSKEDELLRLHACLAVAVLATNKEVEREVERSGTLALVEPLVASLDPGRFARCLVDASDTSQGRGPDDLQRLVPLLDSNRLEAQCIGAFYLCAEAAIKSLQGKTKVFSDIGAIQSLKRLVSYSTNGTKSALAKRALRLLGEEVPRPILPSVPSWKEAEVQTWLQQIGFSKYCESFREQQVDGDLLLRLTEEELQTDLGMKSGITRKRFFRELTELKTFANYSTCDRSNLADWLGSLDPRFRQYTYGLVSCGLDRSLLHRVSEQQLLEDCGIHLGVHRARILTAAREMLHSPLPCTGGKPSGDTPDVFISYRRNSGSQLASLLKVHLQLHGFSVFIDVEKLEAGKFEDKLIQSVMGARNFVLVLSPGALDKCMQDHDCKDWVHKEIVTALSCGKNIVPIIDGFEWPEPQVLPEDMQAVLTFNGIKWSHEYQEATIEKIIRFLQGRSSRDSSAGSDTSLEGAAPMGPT
The target in test [17] is Mitogen-activated protein kinase 7 (Homo sapiens) (UniProt Q13164). Briefly: Gal4-ERK5 driven luciferase induction – cell-based, HTS, primary screen (AID 1508626;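 active = luciferase signal above three times the same-plate solvent-only control wells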;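 also: luciferase driven by Gal4-ERK5 fusion binding five Gal4 sites before minimal TATA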). Particulars: HeLa Gal4-ERK5 transactivation, 18 h, at 5 µM, stronger effect = higher value.
Chain of Mitogen-activated protein kinase 7 (Homo sapiens) (Q13164 whole entry, looked up, the tested form may be a part): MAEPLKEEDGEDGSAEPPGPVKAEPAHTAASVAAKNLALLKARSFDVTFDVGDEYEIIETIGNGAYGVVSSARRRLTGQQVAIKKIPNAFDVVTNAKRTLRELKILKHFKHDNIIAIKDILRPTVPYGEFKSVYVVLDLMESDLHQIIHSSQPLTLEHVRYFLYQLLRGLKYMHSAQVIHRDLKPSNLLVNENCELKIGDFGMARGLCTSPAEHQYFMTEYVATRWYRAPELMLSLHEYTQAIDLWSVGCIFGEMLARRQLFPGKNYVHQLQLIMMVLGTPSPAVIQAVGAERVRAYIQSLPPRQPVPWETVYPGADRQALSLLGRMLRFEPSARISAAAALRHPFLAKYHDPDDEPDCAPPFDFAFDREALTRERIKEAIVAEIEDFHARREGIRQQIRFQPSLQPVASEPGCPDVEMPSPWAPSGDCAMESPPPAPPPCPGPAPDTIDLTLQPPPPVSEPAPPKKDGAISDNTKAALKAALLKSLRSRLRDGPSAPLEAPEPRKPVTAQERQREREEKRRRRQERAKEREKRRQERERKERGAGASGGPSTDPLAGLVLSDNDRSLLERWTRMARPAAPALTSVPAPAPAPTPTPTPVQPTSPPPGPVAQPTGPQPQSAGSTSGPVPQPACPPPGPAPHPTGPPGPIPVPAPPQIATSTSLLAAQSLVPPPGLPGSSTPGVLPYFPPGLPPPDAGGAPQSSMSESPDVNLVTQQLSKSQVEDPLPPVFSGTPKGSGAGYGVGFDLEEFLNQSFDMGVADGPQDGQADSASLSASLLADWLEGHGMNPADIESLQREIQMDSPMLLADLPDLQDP
Test [18] deals with F380Y. Briefly: BK channel mutant inhibitors and activators – cell-based, U2OS BacMam, thallium flux, beta subunits, selectivity assay, profiling panel (AID 1259406;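 active = thallium flux through the channel raised or lowered by more than 3 SD from vehicle-only wells, actives on both sides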;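 also: initial slope of Thallos dye fluorescence rise after thallium is added; log ratio against the mean of 0.3% DMSO vehicle wells on the same plate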). The settings on record: U2OS BacMam BK variants, at 30 µM.
A short description of test [19]: P. berghei load reduction in hepatocytes – cell-based, HepG2, luciferase luminescence, HepG2 viability, primary screen (AID 624349; in the data active = parasite load remaining mostly below about 12%, no sharp cut-off; inactive = mostly above about 10%;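 also: 100% = mean of DMSO negative control wells on the same plate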). The settings on record: P. berghei liver stage in HepG2, luciferase luminescence, concentration not given here; parasite load remaining: stronger effect = lower value; viability: measured here: HepG2 viability without parasites.
Test [20] in a line: viability loss with induced miR-34 in A549 – imaging, A549 dox-inducible miR-34, nuclei and caspase counts, primary screen (AID 1347080;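 active = compounds whose cell count with miR-34 switched on is under 0.7 times the count with it off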). Particulars: A549 miR-34 inducible, Hoechst nuclei count, 48 h.
The mark [21] stands for this setting: measured here: epithelial PC-3E GFP cell survival.
Where [22] appears, read: measured here: mesenchymal TEM4-18 mCherry cell survival.
The mark [23] stands for this setting: MELAS cybrid survival, CellTiter-Glo 48 h, stronger effect = higher value.
Setting [24] is: Rieske KO mouse fibroblast survival, CellTiter-Glo 72 h.

Chain of 6-phosphogluconate dehydrogenase, decarboxylating (Homo sapiens) (P52209 whole entry, looked up): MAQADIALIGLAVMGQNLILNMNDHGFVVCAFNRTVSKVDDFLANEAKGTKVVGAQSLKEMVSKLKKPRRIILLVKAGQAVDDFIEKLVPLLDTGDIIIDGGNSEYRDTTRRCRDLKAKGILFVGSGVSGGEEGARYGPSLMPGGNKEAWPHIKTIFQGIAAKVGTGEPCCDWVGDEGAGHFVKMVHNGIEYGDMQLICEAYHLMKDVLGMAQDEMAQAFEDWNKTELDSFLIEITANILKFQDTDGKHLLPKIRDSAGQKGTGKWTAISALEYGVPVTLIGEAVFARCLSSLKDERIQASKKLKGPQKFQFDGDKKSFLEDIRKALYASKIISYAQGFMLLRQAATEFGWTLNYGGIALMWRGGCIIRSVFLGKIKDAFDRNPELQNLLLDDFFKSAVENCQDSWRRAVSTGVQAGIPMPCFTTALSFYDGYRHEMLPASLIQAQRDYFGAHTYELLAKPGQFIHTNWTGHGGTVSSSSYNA

Usually inhibition stands for the relative decrease from the control value, in per cent. In the case of `CNCCCC12CCC(c3ccccc31)c1ccccc12`, the fluorescence ratio in test [1] was 0.97 (inactive); in test [4], 0.83 (inactive). In addition, the results for the inhibition in test [2], in [3] and in test [13] were -1.98% (inactive), -1.64% (inactive) and 8.09% (inactive), respectively. The nuclear beta-catenin stimulation in [5] (at 10 µM) is 1.9% (inactive); in test [5] (stimulation, at 2 µM) it was -0.1%. For the same compound, in test [6], the insulin secretion stimulation is 12.2% (inactive). Also, the viability decrease in test [7] is 55.6% (active). In addition, the tube area decrease in test [8] is 12.2% (inactive). Moreover, the GLP1 secretion stimulation in test [9] was 4.8% (inactive). The inhibition of viability in [10] is 87.4% (active). For the same compound, the viability decrease (inhibition) in test [11] is 121% (active); in test [12], 68.3% (active). Besides, the red/green cell ratio (normalised) in [14] is 0.89 (inactive). Besides, the normalised cell number in test [14] (setting [21]) turned out to be 1.11; in [14] (setting [22]), 0.98. Besides, the z-score in test [15] (setting [23]) is -0.365 (inactive) and 0.126 (inactive) and 0.618 (inactive); in test [15] (setting [24]) it was 0.802 and 0.382 and 0.29. Moreover, the remaining NAD in test [16] was 10 nM (inactive). Moreover, in [17], the luciferase signal was 48 AU (inactive). Also, in test [18], the log fold change Tl+ flux was 0.104 (inactive).

`CCCN1C[C@H](CSC)C[C@@H]2c3cccc4[nH]cc(c34)C[C@H]21`: the fluorescence ratio in test [1] is 1.02 (inactive); in test [4], 1 (inactive). For the same compound, the inhibition in [2] was 1.53% (inactive); in test [3] it was 10.6% (inactive); in [13], 0.728% (inactive). In addition, the nuclear beta-catenin stimulation in test [5] (at 10 µM) was 0.2% (inactive); in [5] (stimulation, at 2 µM), -1.1%. The insulin secretion stimulation in [6] was 3.5% (inactive). In addition, the viability decrease in test [7] is 20.2% (inactive). For the same compound, in test [8], the tube area decrease is -5.3% (inactive). Moreover, the GLP1 secretion stimulation in [9] was 5.1% (inactive). Moreover, the inhibition of viability in test [10] was 45.7% (inactive). The viability decrease (inhibition) is -2.1% (inactive) in [11] and 7.8% (inactive) in test [12]. For the same compound, the red/green cell ratio (normalised) in test [14] was 1.38 (inactive). The normalised cell number in test [14] (setting [21]) was 0.91; in test [14] (setting [22]), 1.25. The z-score in [15] (setting [23]) was 0.448 (inactive) and 0.276 (inactive); in [15] (setting [24]), -0.203 and -0.419. Besides, the remaining NAD in test [16] is 10 nM (inactive). Further, in [17], the luciferase signal was 40 AU (inactive). Also, the log fold change Tl+ flux in test [18] was -0.0179 (inactive).

Broadly, the viability is a per cent measure of how many cells are alive, often set against a control. `CC1(C)O[C@@H]2C[C@H]3[C@@H]4CCC5=CC(=O)C=C[C@]5(C)[C@@]4(F)[C@@H](O)C[C@]3(C)[C@]2(C(=O)CO)O1`: the parasite load remaining in test [19] is 89.9% (inactive). This compound also had a viability in test [19] of 87.8%. Moreover, the fluorescence ratio in [1] and in test [4] was 0.99 (inactive) each time. Besides, the inhibition was -0.45% (inactive) in test [2], 4.1% (inactive) in test [3] and 10.8% (inactive) in test [13]. For the same compound, the nuclear beta-catenin stimulation in test [5] (at 10 µM) is -0.5% (inactive); in [5] (stimulation, at 2 µM), 3.8%. The insulin secretion stimulation in test [6] is 3.4% (inactive). For the same compound, the viability decrease in [7] is 21.8% (inactive). Besides, the tube area decrease in [8] is 0.2% (inactive). Further, the GLP1 secretion stimulation in [9] is -1% (inactive). The inhibition of viability in [10] is 8.4% (inactive). Besides, the viability decrease (inhibition) is 34.9% (inactive) in test [11] and -6.5% (inactive) in test [12]. The fold change in [20] (stronger effect = lower value, cell number ratio, induced over uninduced) was 0.992 (inactive); in [20] (measured here: relative caspase fold change +Dox/-Dox), 0.777. For the same compound, the cell count worked out at 7390 in [20] (measured here: total cells with miR-34 induction, stronger effect = lower value) and 7450 in test [20] (measured here: total cells without miR-34 induction). For the same compound, the remaining NAD in test [16] is 10 nM (inactive). Besides, the luciferase signal in test [17] is 36 AU (inactive). In [18], the log fold change Tl+ flux was 0.0424 (inactive).
